Screening data from PubChem.
Only some compounds are listed: those with a hit (about 2.2% of all), similar ones and a draw of the others.
GC-A act – GC-A stimulated cGMP production enhancers – HEK293 GC-A cells, cGMP TR-FRET, EC30 ANP, primary screen. Atrial natriuretic peptide receptor 1 (Homo sapiens), P16066. 0% at EC30 ANP, 100% saturating ANP. activation, % at 10 µM. 370,000 compounds, 0.14% hits; in the data active means activation above about 40%
proKLK7 act – proKLK7 zymogen activators, primary screen, biochemical, fluorescence intensity | Kallikrein-7 (Homo sapiens), P49862 | activation, % at 7 µM | 370,000 compounds, 0.9% hits | purified proKLK7, EDANS-DABCYL substrate fluorescence; 100% is mature enzyme control, 0% vehicle | AID 652039, 2013;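 active means activation above the mean of all tested compounds plus 3 SD, computed per campaign excluding outliers beyond control limits, cut at about 13% in these data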
ADAM17 inh – ADAM17 inhibitors, primary screen, biochemical, QFRET | Disintegrin and metalloproteinase domain-containing protein 17 (Homo sapiens), P78536 | recombinant ADAM17, EDANS/DABCYL FRET peptide cleavage | inhibition, % at 6.95 µM | 370,000 compounds, 0.83% hits | AID 720648, 2013;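 active means inhibition above the mean of compounds lying between control limits plus 3 SD, set per campaign, cut at about 8.5% in these data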
ADAM10 inh – human ADAM10 inhibitors, primary screen, biochemical, QFRET, HTS; AID 720582, 2013; recombinant ADAM10, EDANS/DABCYL FRET peptide cleavage, 3 h; Disintegrin and metalloproteinase domain-containing protein 10 (Homo sapiens), O14672; 370,000 compounds, 0.62% hits; inhibition, % at 7 µM;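 active means inhibition above a per-campaign cutoff equal to the mean of compounds falling between control-based bounds plus 3 SD, cut at about 20% in these data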
Target sequence (O14672 214-748 limits assumed): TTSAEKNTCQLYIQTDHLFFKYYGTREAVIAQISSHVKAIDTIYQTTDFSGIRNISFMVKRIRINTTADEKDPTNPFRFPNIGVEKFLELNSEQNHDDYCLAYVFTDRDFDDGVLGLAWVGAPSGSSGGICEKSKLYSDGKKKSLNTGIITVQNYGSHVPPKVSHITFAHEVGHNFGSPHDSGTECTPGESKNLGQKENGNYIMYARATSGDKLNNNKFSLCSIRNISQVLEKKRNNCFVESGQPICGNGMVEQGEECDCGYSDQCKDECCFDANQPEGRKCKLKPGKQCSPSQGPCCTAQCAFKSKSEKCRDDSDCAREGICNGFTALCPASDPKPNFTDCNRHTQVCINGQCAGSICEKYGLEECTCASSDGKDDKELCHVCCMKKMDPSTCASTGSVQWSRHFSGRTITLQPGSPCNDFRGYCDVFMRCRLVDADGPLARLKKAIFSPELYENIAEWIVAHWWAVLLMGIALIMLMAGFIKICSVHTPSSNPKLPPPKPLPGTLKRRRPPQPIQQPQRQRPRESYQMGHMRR
GC-B act – human GC-B receptor activators, primary screen, HEK293 GC-B cells, cGMP TR-FRET, EC30 CNP | 370,000 compounds, 0.11% hits | Atrial natriuretic peptide receptor 2 (Homo sapiens), P20594 | activation, % at 10 µM | 0% at EC30 CNP, 100% saturating CNP;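 active means activation at 10 µM reaching about 35% in either raw or pattern-adjusted values, limit read from the data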
proKLK7 act conf – proKLK7 zymogen activators, confirmation, biochemical, fluorescence intensity, triplicate | shares compounds with proKLK7 act | purified proKLK7, EDANS-DABCYL substrate fluorescence; scaled: vehicle 0, mature enzyme 100 | activation, % at 7 µM | 3,200 compounds, 68% hits | AID 686949, 2013;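 active means activation, as change over the incubation, above the mean of all tested compounds plus 3 SD, cut at about 13% in these data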
EDANS interfere – EDANS-DABCYL substrate optical interference, artefact control for kallikrein-7 zymogen activator project, biochemical, fluorescence intensity, high throughput; no enzyme, 4 h; solvent 0%, active enzyme control 100%; activation, % at 7 µM; 3,200 compounds, 80% hits; shares compounds with proKLK7 act; AID 686952, 2013;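 active means activation above the all-compound mean plus 3 SD, ignoring values outside control-based bounds, cut at about 4.8% in these data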;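 further: value is the 4 h activation minus the activation read at time zero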
EDANS interf – EDANS fluorescence interference in dose response, no enzyme. shares compounds with proKLK7 act. EDANS-DABCYL peptide fluorescence interference. EC50, µM. 250 compounds, 20% hits. AID 720493;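 active means compounds that raise the fluorescence signal in this interference counterscreen, with EC50 at or below 10 µM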;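 further: intact quenched peptide substrate alone read at 355 nm excitation and 520 nm emission; signal is fluorescence gain from T0 to T4 after four hours at room temperature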
Hits are given with their value; - = inactive; . = no result given.

SMILES	GC-A act	proKLK7 act	ADAM17 inh	ADAM10 inh	GC-B act	proKLK7 act conf	EDANS interfere	others
Cc1cc(C)cc(Oc2coc3cc(OC(=O)c4cccs4)ccc3c2=O)c1	-	13.6	-	-	-	23.7	16.5	EDANS interf=-
COc1cc(NC(=O)COc2ccccc2[N+](=O)[O-])ccc1NC(=O)c1cccs1	-	-	-	-	-	.	.
CCCc1nn(C)c2c(=O)[nH]c(-c3ccccc3OCC)nc12	-	-	-	-	-	.	.
CCNc1sc(C(=O)c2cccs2)c(N)c1C#N	-	-	-	-	-	.	.
COC(=O)[C@]12C[C@H](CC(=O)N3CCCC3)C(=O)N(CCC3=CCCCC3)C1=C[C@H](C(C)C)O[C@@H]2C1CC1	-	-	-	-	-	.	.
O=C(COC(=O)c1cc(Cl)ccc1O)NNC(=O)c1ccccc1F	-	86	-	-	-	137	124
Cc1oc2c(CN3CCOCC3)c(O)ccc2c(=O)c1-c1ccc(Br)cc1	-	-	-	-	-	.	.
COc1cc(OC)cc(C(=O)Nc2cc(-c3cn4cccnc4n3)ccc2C)c1	-	13.6	-	-	-	-	-
O=C(O)CNS(=O)(=O)c1ccc2c3c(cccc13)C(=O)N2	-	60	-	-	-	73	73
CCc1cc(=O)oc2c3c(cc(OCC(=O)NC4CC4)c12)OC(C)(C)CC3	-	13	-	-	-	-	-
Cc1ccc(S(=O)(=O)NN2C(=O)c3ccccc3NC2c2ccccc2)cc1 (configuration not stated)	-	17	-	-	-	-	4.9
O=C(Nc1ccc(F)c(C(F)(F)F)c1)Nc1nnc(-c2ccncc2)s1	-	.	-	-	-	.	.
COc1cc(/C=C/C(=O)O)cc(OC)c1O	-	20.8	-	-	-	70.0	79.2
Cc1ccc(-c2nnc(SCC(=O)Nc3ccc4c(c3)OCCO4)n2-c2ccc(Cl)cc2)cc1	-	-	-	-	-	.	.
Cc1oc2cc(OC(=O)c3ccco3)ccc2c(=O)c1-c1nc2ccccc2n1C	-	16.0	-	-	-	114.8	104.4
Cn1c(COc2ccccc2)nnc1SCC(=O)Nc1ccccc1-c1ccccc1	-	-	-	-	-	.	.
CCc1cc2c(=O)c(-c3nc4ccccc4n3C)coc2c(CN2CCCCC2C)c1O (configuration not stated)	-	16	-	-	-	-	15
CCCCOCCCNC(=O)C[C@H]1C[C@@]2(C(=O)OC)C(=C[C@H](C(C)C)O[C@@H]2C2CC2)N(Cc2cccc3ccccc23)C1=O	-	-	-	-	-	.	.
COc1ccc(OC)c(/C=C/C(=O)OCC(=O)NCc2ccccc2)c1	-	15	-	-	-	-	8.3
CC1(c2ccccc2)NC(=O)N(NC(=O)COC(=O)c2cc(Br)ccc2O)C1=O (configuration not stated)	-	28	-	-	-	34	38
COC(=O)[C@]12CCCCC=C1N(Cc1ccc(OC)cc1)C(=O)[C@@H]2CC(=O)N1CCCC1	-	-	-	-	-	.	.
CN(C)CCNC(=O)c1ccc2c(c1)N(Cc1ccc(F)cc1)CCS2	-	62	-	-	-	-	-
Cc1cccc(-c2cccc3c4c([nH]c23)[C@@H]2C[C@H](N(C)C(=O)NC3CCCCC3)[C@H]([C@H](C)O)CN2CC4)c1	-	-	-	-	-	.	.
CC12CCC(=O)N1c1c(sc3nc(N4CCOCC4)c4c(c13)CCCC4)C(=O)N2 (configuration not stated)	-	20	-	-	-	69	68
O=C(COC(=O)c1ccccc1)Nc1ccc2[nH]c(=O)[nH]c2c1	-	-	-	-	-	.	.
SMILES	GC-A act	proKLK7 act	ADAM17 inh	ADAM10 inh	GC-B act	proKLK7 act conf	EDANS interfere	others
COC(=O)C1CN(C2CC2)CCS(=O)(=O)N1Cc1cn(Cc2ccccc2)nn1 (configuration not stated)	-	-	-	-	-	.	.
COc1cc(C(C(=O)NC2CCCCC2)N(Cc2cccs2)C(=O)Cc2c[nH]c3ccccc23)cc(OC)c1OC (configuration not stated)	-	-	-	-	-	.	.
COc1ccc(/C=N/NC(=O)c2nnn(-c3nonc3N)c2-c2cccs2)cc1OC	-	32	-	-	-	217	353
COc1ccc2noc3c2c1C(=O)c1ccccc1-3	-	25	-	-	-	-	-
CC(=O)Nc1ccc(NC(=O)c2cc(-c3cc(C)cc(C)c3O)n[nH]2)cc1	-	-	-	-	-	.	.
O=C(Nc1ccccc1)OCCN1C(=O)CCC12CCC(c1ccccc1)CC2 (configuration not stated)	-	-	-	-	-	.	.
CCOC(=O)C1CCCN(C(=O)Cn2nc(C)n3c(cc4c(OC)cccc43)c2=O)C1 (configuration not stated)	-	18	-	-	-	-	6.4
Cc1oc2c(CN3CCCC3)c(O)ccc2c(=O)c1-c1ccc(Cl)cc1	-	27	-	-	-	40	50
O=C(CN1CCC(NC(=O)NC2CCCC2)CC1)Nc1ccc2c(c1)OCCO2	-	-	-	-	-	.	.
Cc1ccc(CN2CCSc3ccc(C(=O)NCCCN4CCN(C)CC4)cc32)cc1	-	39	-	-	-	-	-
O=C(O)c1cccc(NS(=O)(=O)c2ccc3c4c(cccc24)C(=O)N3)c1	-	-	-	-	-	.	.
O=C(COC(=O)c1cc(Br)ccc1O)NNC(=O)c1ccc([N+](=O)[O-])cc1	-	26	-	-	-	40	38
CCC(C)NC(=O)CNc1nnnn1-c1ccccc1 (configuration not stated)	-	-	-	-	-	.	.
COc1ccc(CN2C(C(=O)NC3CCCC3)CSCCS2(=O)=O)cc1 (configuration not stated)	-	-	-	-	-	.	.
c1ccc(-c2cc(-c3ccccc3)n3ncnc3n2)cc1	-	-	-	-	-	.	.
COc1ccc2c(=O)c(N3C(=O)c4ccccc4C3=O)c(C)oc2c1	-	-	-	-	-	.	.
CCCCN(CC)CCCNC(=O)c1cc2c(=O)[nH]c3ccccc3c2s1	-	15	-	-	-	-	6.2
COc1ccc(C2(c3ccc(OC)cc3)NC(=O)N(CC(=O)Nc3ccccc3C)C2=O)cc1	-	-	-	-	-	.	.
